High-throughput results: PubChem BioAssay, National Center for Advancing Translational Sciences (NCATS)
Shown are actives, neighbours in structure and some others; about 20% of the full set was active somewhere.
Shiga inhibitor – inhibitors of Shiga toxin in Vero cells. Vero cells, Shiga toxin protein synthesis inhibition reporter. inhibition, % at 38.7 µM. hit rate 9.2% among 290,000. AID 2315; in the data active = inhibition mostly above about 28%, no sharp cut-off; inactive = mostly below about 43%; also: 0% is about no effect
HCMV inh – blocks human cytomegalovirus replication. HFF cells, HCMV-luciferase reporter, 72 h; hits give low values. activity change, negative = inhibition, % at 57.5 µM. hit rate 4.5% among 410,000. AID 1259415; in the data active = activity change below about -60%; inconclusive = no clear call, values can overlap the other calls; inactive = above about -39%; also: % is scaled to controls: 0 for no effect and ±100 for the full control effect
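Luciferase read-out from HCMV-luciferase-infected HFFs (MOI 1 PFU/cell) 72 h post infection at 37C; compounds added after 16 h cell attachment; activity normalized between buffer-only basal and Salinomycin (10uM) inhibitor controls.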
CHX counter – counter-screen for Shiga toxin inhibitors: cycloheximide protein synthesis inhibition. cell reporter, cycloheximide protein synthesis inhibition counterscreen. max response, %. hit rate 12% among 300,000. AID 2314; in the data active = max response mostly above about 13%, no sharp cut-off; inactive = mostly below about 14%; also: read at 38.3 µM for the half of the compounds with a filed dose; 0% is about no effect
Pf growth 96h – P. falciparum growth inhibition at 96 hour, primary screen for plastid delayed-death inhibitors; hit rate 6.9% among 320,000; P. falciparum luciferase reporter growth, 96 h; Potency, µM (top dose mostly 28.7 µM), for inactives: top-dose activity change, negative = inhibition, actives largely listed as inhibitors; AID 504834; also: potency is read from the fitted curve at half-maximal effect; % is scaled to controls: 0 for no effect and ±100 for the full control effect
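96 h incubation, 37 C, 5% CO2, of luciferase-reporter P. falciparum-infected RBCs (2% hematocrit, 0.05% parasitemia final) with test compounds; endpoint luminescence.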
Pf growth 48h – inhibits P. falciparum growth in the first generation, 48 h | Potency, µM (top dose mostly 28.7 µM), for the others: top-dose activity change, negative = inhibition, actives largely listed as inhibitors | P. falciparum luciferase growth in erythrocytes, 48 h | hit rate 5.9% among 310,000 | AID 504832; also: potency is read from the fitted curve at half-maximal effect; % is scaled to controls: 0 for no effect and ±100 for the full control effect
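Luciferase-expressing parasites in RBCs, 2% Hct / 0.1% parasitemia final; RPMI 1640 + 0.5% Albumax; 37 C, 5% CO2, one generation; luminescence read-out, lower signal = inhibition.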
An asterisk follows results filed as active; i = inactive; ? = inconclusive; . = no result given; [ ] = dose if it differs, or a comment. Unless noted, calls follow the shape of the dose curve; as a rule, active = well fitted inhibition curve with a large enough effect; inconclusive = small, poorly fitted or top-dose-only effect, or another doubt; inactive = no such curve, though single readings can be large or run the other way.

SMILES	Shiga inhibitor	HCMV inh	CHX counter	Pf growth 96h	Pf growth 48h
CCOC(=O)C(C(=O)NCc1ccc(F)cc1)c1ncc(C(F)(F)F)cc1Cl (centres undefined)	11.7	-10.3	16.8*	76.4%	?
Cc1ccc(NC(=O)CSC2=NN3CCCC(=O)N=C3S2)cc1Cl	-4.9	?	-1.3	?	?
O=C(N/N=C/c1ccc(Cl)cc1Cl)c1cccc(N2CCCC2=O)c1	44.2	-21.2	15.8*	-27.5%	?
Cn1c(=O)n(C)c2cc(N3CCOCC3)c(NC(=O)c3ccc(C(C)(C)C)cc3)cc21	.	8.7	.	.	.
O=C1C(=C(O)c2ccccc2)C(=O)c2ccccc21	23.7	38.5	14.2*	-7.0%	?
COc1ccc(CCNC(=O)CCCn2c(=O)c3ccccc3n(Cc3ccccc3C#N)c2=O)cc1OC	.	-1.2	.	.	.
O=C(/C=C/c1ccc(OC2CSC2)cc1)c1ccccc1	124.9*	56.7	47.3*	?	130.7%
Cc1ccc(CN(Cc2ccco2)C(=O)c2ccc(Cl)cc2)o1	.	-22.8	.	.	.
CC(=O)Nc1ccc(C(=O)OCC(=O)c2ccc(F)cc2)cc1	33.6*	-33.0	25.1*	-7.9%	103.7%
COC(=O)Nc1ccc(S(=O)(=O)NCCO)cc1	7.2	-11.1	-2.1	26.8%	.
CC(=O)c1c(C(C)=O)c(C)n(C2CCCCC2)c1C	-1.9	?	-2.6	1.47µM*	-18.7%
CC(C)c1ccccc1OCC(=O)N(C)CC(=O)Nc1ccc(F)cc1	.	2.2	.	?	?
Cc1ccc(-c2nnn(CC(=O)N(c3ccccc3F)C(C(=O)NCC3CCCO3)c3c[nH]c4ccccc34)n2)cc1 (centres undefined)	-5.4	25.6	1.3	11.7µM*	11.7µM*
O=C(CCn1c(=O)c2cccn2c2ccc(F)cc21)NCc1cccc(F)c1	-7.7	-29.9	-2.5	?	-20.0%
COCCn1c(C)cc(C(=O)COC(=O)c2ccc(S(=O)(=O)N(C)C)cc2)c1C	.	-87.6*	.	.	.
Cc1cc2c(cc1S(=O)(=O)CCC(=O)NCCc1ccccc1)OCC(=O)N2	1.7	35.5	-0.6	8.28µM*	-11.2%
COc1ccccc1-c1cnc(C(O)c2ccc(C)cc2C)[nH]1 (centres undefined)	.	-15.5	.	.	.
COc1ccc(-c2ccnc3c(C(=O)O)cnn23)cc1	2.2	6.5	-0.4	0.2%	-3.2%
C=C1C(C(=O)Nc2cccc(OC)c2)C1C(=O)Nc1cccc(OC)c1 (centres undefined)	9.9	-16.8	-1.3	-2.7%	0.0%
O=C(Oc1c(Cl)cc(Cl)c2cccnc12)N1CCCCC1	12.6	1.9	16.1	5.22µM*	-12.4%
CC(=O)C1=C(C)NC(SCC(=O)Nc2nc3ccccc3s2)=C(C#N)C1c1ccc(Cl)cc1 (centres undefined)	-9.4	-10.8	21.6*	6.57µM*	7.38µM*
Cc1ccc(Nc2c(-c3ccc(C)o3)nc3cnccn23)cc1	-13.3	18.4	-0.7	0.738µM*	.
COc1ccccc1NC(=O)Cn1c(=O)n(-c2ccccc2Cl)c(=O)c2sc3ccccc3c21	.	7.0	.	.	.
O=C(NCCc1ccccc1)C1CCC(CNS(=O)(=O)c2ccc(Cl)cc2)CC1 (centres undefined)	.	0.0	.	.	.
O=C(/C=C/c1ccccc1)Nc1cccnc1Oc1ccccc1F	75.6*	69.4	62.2*	44.5%	1.1%
SMILES	Shiga inhibitor	HCMV inh	CHX counter	Pf growth 96h	Pf growth 48h
Cc1ccccc1NC(=O)C(C)N1C(=O)c2ccccc2C1=O (centres undefined)	.	-18.6	0.8	2.94µM*	-10.9%
O=C(CCl)Nc1cccc(S(=O)(=O)NC2=NCCCCC2)c1	.	-101.8*	.	.	.
O=C1SCCC1NS(=O)(=O)c1ccc([N+](=O)[O-])cc1 (centres undefined)	-2.8	6.0	4.2	-8.1%	10.8%
COc1cc(C(=S)N2CCCC2)ccc1OCc1ccc(C)cc1	81.5*	-20.9	69.2*	?	?
CCC(C(=O)NC1CC(C)(C)NC(C)(C)C1)c1ccccc1 (centres undefined)	.	11.0	-4.8	-28.1%	-1.3%
Cc1ccc(Cl)c(OCCN2CCCC(C)C2)c1 (centres undefined)	12.0	?	-1.6	4.5%	-24.2%
CN(C)S(=O)(=O)c1ccc(C(=O)Nc2nc(-c3cc4ccccc4o3)cs2)cc1	3.3	-69.2*	1.1	?	-15.9%
COc1cccc(NC(=O)Cn2c(=O)c3cccn3c3ccc(F)cc32)c1	.	-65.3*	.	.	.
COc1ccccc1NC(=O)CN1C(=O)CCSc2ccccc21	.	29.8	.	.	.
